In PubChem BioAssay (NCI):
The panel holds about 83,000 compounds, 20% with a hit somewhere; the sample as a whole holds those more often.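 Percent growth is the endpoint: 0 to 100 indicates growth inhibition (40 means 60% inhibition), 0 means no net growth, and negative values indicate cell death.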 A number with no mark means an inactive call. Activity calls are given as the source filed them. How the source made its calls: active means growth percent below 10; inactive means the rest.

Tests used:
Assay in all cases: NCI-60 one-dose screen, 48 h (100 = growth as untreated, 0 = no growth, -100 = all killed)
[1] = system: EKVX NSCLC; conditions: 10 µM
[2] = system: SN12C renal; conditions: 10 µM unless noted
[3] = system: UO-31 renal; conditions: 10 µM unless noted
[4] = system: TK-10 renal; conditions: 10 µM unless noted
[5] = system: ACHN renal; conditions: 10 µM unless noted
[6] = system: CAKI-1 renal; conditions: 10 µM unless noted
[7] = system: A498 renal; conditions: 10 µM unless noted
[8] = system: CCRF-CEM leukemia; conditions: 10 µM
[9] = system: MOLT-4 leukemia; conditions: 10 µM unless noted
[10] = system: SR leukemia; conditions: 10 µM unless noted
[11] = system: RPMI-8226 leukemia; conditions: 10 µM unless noted
[12] = system: OVCAR-8 ovarian; conditions: 10 µM unless noted
[13] = system: OVCAR-5 ovarian; conditions: 10 µM unless noted
[14] = system: OVCAR-4 ovarian; conditions: 10 µM unless noted
[15] = system: SK-OV-3 ovarian; conditions: 10 µM unless noted
[16] = system: IGROV1 ovarian; conditions: 10 µM unless noted
[17] = system: OVCAR-3 ovarian; conditions: 10 µM unless noted
[18] = system: HS 578T breast; conditions: 10 µM unless noted
[19] = system: NCI/ADR-RES ovarian; conditions: 10 µM unless noted
[20] = system: SK-MEL-2 melanoma; conditions: 10 µM unless noted

SMILES	growth [1]	growth [2]	growth [3]	growth [4]	growth [5]	growth [6]	growth [7]	growth [8]	growth [9]	growth [10]	growth [11]	growth [12]	growth [13]	growth [14]	growth [15]	growth [16]	growth [17]	growth [18]	growth [19]	growth [20]
CC(C)CCCCCOC(=O)c1ccccc1SSc1ccccc1C(=O)OCCCCCC(C)C	103%	105%	70.5%	136%	103%	97.3%	100%	70.9%	72.1%	86.9%	88.8%	104%	106%	109%	108%	116%	111%	104%	107%	
CC(O)CCC(C)[N+](=O)[O-] (stereo not drawn)			93.5%	104%	109%	104%	105%	102%	102%	95.8%	101%	104%	102%	103%	101%	105%	108%		111%	109%
Nc1nc2cc(O)ccc2n2cc3c(F)cccc3c12	24.8%	47%	2.79% (active)	-12.5% (active)	18.9%	-12.1% (active)	41.5%	58.4%	3.96% (active)	10.8%	53.7%	26.5%	38.7%	-4.95% (active)		18.4%	30%	-21.4% (active)	15.8%	
O=C1Nc2c(c(=O)n(-c3ccccc3)c3ccccc23)C(c2ccc(Cl)cc2)N1 (stereo not drawn)	86.8%	76.3%	80.5%	54.8%	102%	101%	98.1%	79.5%	81.9%	77.8%	90.5%	82.4%	101%	105%	89.8%	84%	106%	70.2%	99.7%	
OCCN1CCN(CC/C=C2/c3ccccc3Sc3ccc(C(F)(F)F)cc32)CC1		72.6%	40.1%		79%	74.9%	79.2%		41.3%			88.5%	82.4%	66.5%	73.1%	55.8%	80%	67.7%	76.1%	79.8%
COc1cc(C(=O)Nc2ccc(N(C)C)cc2)cc(OC)c1OC		94.2%	85.8%		93.1%	91.1%	82.1%		92%		97.7%	92.2%	94.7%	93.1%	85.7%	93.7%	101%	95.5%	87.3%	78.8%
CC(=O)N1CCN(CCNC(=O)n2cc(-c3ccncc3)c(-c3ccc(O)c(Cl)c3)n2)CC1	133%	102%	131%	87.2%	105%	136%	118%	95.8%	85.8%	85%	102%	106%	114%	127%	104%	127%	112%	139%	107%	
O=C(Nc1ccc(-n2cc(-c3ccncc3)c(-c3ccc(Cl)c(O)c3)n2)cc1)c1cc(C(F)(F)F)cc(C(F)(F)F)c1	97.4%	74.7%	67.5%	65.4%	54.3%	60.4%	87.7%	72.9%	55.6%	23.9%	27.6%	65.4%	84.5%	70%	72.4%	70.5%	53.2%	-4.23% (active)	72.9%	
CCCCCCCCCCCCCCCCCCOP(=O)(O)O		94.1%	86.8%		100%		110%		111%	103%	100%	97.5%	103%	117%	109%	110%	113%		108%	124%
CCOC(=O)C(C)C(C)(O)c1ccccc1 (stereo not drawn)		98.2%	78.5%		111%	109%	91.5%		95.4%		89.9%	107%	104%	89.6%	102%	101%	107%	98.4%	99.5%	97.7%
CCC(C)(CC)c1ccc(O)c(C)c1		102%	102%		106%	109%	100%		106%		98.8%	109%	109%	109%	93.4%	106%	116%	101%	102%	82.2%
COc1cc(OC)c(/C=C/c2ccc3ccccc3[n+]2C)c(OC)c1		12.3%	65.9%		25.6%	68.4%	7.12% (active)		-50.3% (active)		-20.9% (active)	9.25% (active)	22.3%	28.8%	27.1%	14.8%	1.43% (active)	34.4%	97.4%	-4.21% (active)
C[n+]1c2ccccc2c(Nc2ccc(NS(=O)(=O)CCCCN=C(N)N)cc2)c2ccc(N)cc21		17.8%	50.2%		24.1%	43.2%	50.8%		-13% (active)		48.6%	54.4%	71.9%	72.9%	51%	45.9%	68.5%	34.5%	97.5%	86.2%
COc1cccc(NC(=O)NCCNc2nccc(-c3c(-c4ccc(F)cc4)nc4sccn34)n2)c1	98.6%	72.8%	52.4%	76.2%	44.9%	93.4%	77.1%	67.5%	77.8%	88.3%	82.2%	65.5%	87%	96%	77.9%	60.5%	90.4%	110%	91.2%	
CCN(CC)CCOC(=O)c1cccnc1		96.2%	86.2%		99.3%	99.6%	62.5%		94.2%		91.4%	97.6%	96.4%	90.1%	96.1%	103%	107%	92%	101%	91.1%
Clc1ccc(I)c2ccccc12		111%	82.6%		103%	95.6%	117%		98.9%	102%	104%	102%	107%	107%	103%	107%	108%	98.9%	109%	
COC(=O)CC(=O)C(=O)OC		107%	91.4%		100%	133%	113%		97.9%	93.1%	101%	105%	108%	108%	106%	108%	106%	105%	106%	
